From PubChem BioAssay (Tox21) come the findings set out here.

Molecules are shown by their SMILES. Inconclusive results are not listed. Where a call stands in place of a potency, no number is given. Active and inactive are the calls of the source. Calls follow the shape of the dose curve; as a rule, active = well fitted inhibition curve with a large enough effect in the repeat runs; inconclusive = weak or mixed curves, or effect the other way; inactive = no such curve, though single readings can be large or run the other way.

Chain of Nuclear receptor subfamily 1 group I member 3 (Homo sapiens) (Q14994 whole entry, looked up): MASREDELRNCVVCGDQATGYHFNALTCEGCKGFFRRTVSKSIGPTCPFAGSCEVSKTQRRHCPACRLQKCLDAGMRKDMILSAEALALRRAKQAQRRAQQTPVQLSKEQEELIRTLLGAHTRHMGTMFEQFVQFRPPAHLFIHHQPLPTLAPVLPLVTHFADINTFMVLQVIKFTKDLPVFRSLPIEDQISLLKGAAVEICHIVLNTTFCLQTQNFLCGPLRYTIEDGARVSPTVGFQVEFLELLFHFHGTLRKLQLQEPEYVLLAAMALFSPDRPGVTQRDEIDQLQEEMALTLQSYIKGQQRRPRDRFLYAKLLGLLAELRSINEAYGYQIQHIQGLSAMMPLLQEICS

The assay concerns the target Nuclear receptor subfamily 1 group I member 3 (Homo sapiens) (UniProt Q14994). The assay can be described thus: qHTS assay to identify small molecule antagonists of the constitutive androstane receptor (CAR) signaling pathway (AID 1224838).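 Also: HepG2 cells stably expressing hCAR with CYP2B6 luciferase reporter stimulated by CITCO; nearly all actives have a fitted effect of over 40% in size.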 As to conditions: HepG2-CYP2B6-hCAR luciferase, CITCO-stimulated, 24 h; series mostly up to 92.4 µM. The text has this:
U.S. Tox21 Program National Center for Advancing Translational Sciences [NCATS] NIH Chemical Genomics Center [NCGC] U.S. Environmental Protection Agency [EPA] National Institutes of Environmental Health Sciences [NIEHS] National Toxicology Program [NTP] U.S. Food and Drug Administration [FDA] Tox21 Assay Overview: The constitutive androstane receptor (CAR) is a nuclear receptor which regulates multiple drug metabolizing enzymes (DMEs) and transporters. Activating CAR will generally increase the transcription and subsequent translation of CYP2B6 and CYP3A4. These two DMEs represent about 50% of the drug metabolizing potential in the body. When CAR is deactivated, the metabolizing potential in the body will decrease, subsequently increasing the toxicity in the body or lowering the therapeutic potential of a pro-drug. Recently, there have also been studies performed indicating CARs role in energy metabolism and cancer therapy. Therefore, inhibiting CARs activity could have a potential effect on diabetes and cancer. Identifying environmental toxins and compounds which modulate CAR, through the use of the Tox21 10K compound collection, will be an important step in determining the toxicity and potential therapeutic effects these factors will have on the human body.
Tox21 Assay Protocol Summary: A double-stable (hCAR and CYP2B6-2.2kb) transfected cell line, derived from human hepatoma (HepG2) cells, was utilized for the duration of the quantitative high-throughput screens. The HepG2-CYP2B6-hCAR cells suspended in DMEM culture medium supplemented with 10% FBS, 5 ug/mL blasticidin, 0.5 mg/mL geneticin, 100 U/mL penicillin and 100 ug/mL streptomycin were dispensed at 2500 cells/4 uL/well in 1536-well white solid bottom plates using a Multidrop Combi. After the assay plates were incubated at 37 C/5% CO2 for 4 hrs, 23 nL of compounds at 15 concentrations (from 5-48 columns) or positive control (from 1 to 4 columns) were transferred to the assay plates using a Pintool station. One uL of CITCO, was added using a Flying Reagent Dispenser to generate a final concentration of 50 nM CITCO inside each well. After a 24 hr incubation period at 37 C/5% CO2, four uL of ONE-Glo reagent was added into the assay plates using a Flying Reagent Dispenser. After a 30 min incubation period at room temperature, the luminescence intensity in the assay plates was measured using a ViewLux plate reader.
In the case of `Clc1cccc(C(c2ccc3nc[nH]c3c2)n2ccnc2)c1` (stereo not given), the Potency entry was “inactive”. `Nc1ccccc1Nc1ccccc1`: the Potency entry is “inactive”. Turning to `Nc1cccc2c(=O)[nH][nH]c(=O)c12`, the Potency result was “inactive”.

Take `CC[C@H](NC(C)C)[C@H](O)c1ccc(O)c2[nH]c(=O)ccc12`: the Potency entry is “inactive”. In the case of `O=C1CCCN1CCO`, the Potency result is “inactive”. The value for `C[C@]12CCC(=O)C=C1[C@@H]1C[C@@H]1[C@H]1[C@@H]3[C@@H]4C[C@@H]4[C@@]4(CCC(=O)O4)[C@@]3(C)CC[C@@H]12` was “inactive”; that for `O=C(O)c1cc(C(=O)O)cc([N+](=O)[O-])c1` was “inactive”. The value for `O=C(OCCCCCOC(=O)c1ccccc1)c1ccccc1` was “inactive”. With `Clc1cc(Cl)c2c(c1)N=C1CCCCCN1C2`, the Potency entry was “inactive”. The value for `COC(=O)C(C)(C)C` was “inactive”. Consider `CC(C)CCCCCCCOC(=O)c1ccc(C(=O)OCCCCCCCC(C)C)c(C(=O)OCCCCCCCC(C)C)c1`, for which the Potency entry was “inactive”. The value for `COC(=O)c1cc(Cl)ccc1[N+](=O)[O-]` was “inactive”. For the molecule `CCc1ccc(C(=O)C(C)CN2CCCCC2)cc1` (stereo not given), the Potency result is “inactive”. For the molecule `CC(C)(O)C(=O)O`, the Potency result is “inactive”.

For the molecule `Cc1c(N=C=O)cccc1N=C=O`, the Potency entry is “inactive”. Regarding `O=C1c2ccccc2C(=O)C1c1ccc2ccccc2n1`, the Potency result is “inactive”.

As for `COC(=O)/C=C/C(C)=C\C=C\C(C)=C\C=C\C=C(C)\C=C\C=C(C)\C=C\C(=O)O`, the Potency result was “inactive”. As for `Cc1cc(C)c(C)c(O)c1`, the Potency entry was “inactive”. Regarding `CCCCC(CC)COCCC#N` (stereo not given), the Potency entry was “inactive”. With `OCCOc1cccc(OCCO)c1`, the Potency entry is “inactive”.

Consider `CC(=O)c1cccnc1`, for which the Potency entry was “inactive”.

As to `CC(C)(C)NCC(O)COc1ccc(NC(=O)NC2CCCCC2)cc1` (stereo not given), the Potency entry is “inactive”. As to `CC(=O)c1ccc(Cl)c(Cl)c1Cl`, the Potency entry is “inactive”. Under `CC(C)NC(=O)c1ccccc1N` stands “inactive”; under `CCOc1ccccc1O`, “inactive”; under `COc1ccnc2c1CCCCC2S(=O)c1nc2ccccc2[nH]1` (stereo not given), “inactive”.

`CCCCCCOC(=O)c1ccccc1`: the Potency entry was “inactive”. As for `CC(C)Oc1ccccc1O`, the Potency entry was “inactive”. Take `Oc1ccc(CCNCCCCCCNCCc2ccccc2)cc1O`: the Potency entry was “inactive”. Turning to `Nc1ccc(-c2ccc(F)cc2)cc1`, the Potency result is “inactive”. Take `CCCN(C1CCN(C(=O)C2CCNCC2)CC1)[C@@H]1CCc2ccc(OC)cc2C1`: the Potency result is “inactive”. On to `CCCCCCCCCCCCCCCCN`, for which the Potency result was “inactive”. For `CCCCOc1ccc(N)cc1`, the Potency result is “inactive”. As to `CC(=O)S[C@H](C(=O)N[C@H]1Cc2ccccc2[C@H]2CCC[C@@H](C(=O)O)N2C1=O)C(C)C`, the Potency result is “inactive”.

For `CC(=O)Nc1ccccc1O`, the Potency result was “inactive”. `Cc1c(Nc2ncccc2C(=O)O)cccc1C(F)(F)F`: the Potency entry is “inactive”. As for `CC(=O)Oc1cccc2c1C(=O)c1c(OC(C)=O)cc(C(=O)O)cc1C2=O`, the Potency result is “inactive”. As to `Cc1ccc(S(=O)(=O)NC(=O)NC2CCCC2)cc1`, the Potency entry was “inactive”. Under `O=C(O)c1cccc(C(=O)O)c1C(=O)O` stands “inactive”; under `C=CC(O)CCCCC` (stereo not given), “inactive”.
